# Laboratory results taken from paper PMC5540273 (PLoS ONE, 2017).
# Key:
# Conditions in all cases: concentration: 1 μM,replicates: in singlicate; n = 1
# [1] = tested on: TNNI3K
# [2] = tested on: T1, TRKA
# T1 construct: gene NTRK1
# [3] = tested on: TRKB
# [4] = tested on: T2, TRKC
# T2 construct: gene NTRK3
# [5] = tested on: TRPM6
# [6] = tested on: TSSK1B
# [7] = tested on: TSSK3
# [8] = tested on: TTK
# [9] = tested on: TXK
# [10] = tested on: TYK2(JH1domain-catalytic)
# [11] = tested on: TYK2(JH2domain-pseudokinase)
# [12] = tested on: TYRO3
# [13] = tested on: ULK1
# [14] = tested on: ULK2
# [15] = tested on: ULK3
# [16] = tested on: T3, VEGFR2
# T3 construct: gene KDR
# [17] = tested on: T4, VPS34
# T4 construct: gene PIK3C3
# [18] = tested on: VRK2
# [19] = tested on: WEE1
# [20] = tested on: WEE2
# 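Also: KINOMEscan kinase panel screen.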
SMILES,%Inh [1] [%],%Inh [2] [%],%Inh [3] [%],%Inh [4] [%],%Inh [5] [%],%Inh [6] [%],%Inh [7] [%],%Inh [8] [%],%Inh [9] [%],%Inh [10] [%],%Inh [11] [%],%Inh [12] [%],%Inh [13] [%],%Inh [14] [%],%Inh [15] [%],%Inh [16] [%],%Inh [17] [%],%Inh [18] [%],%Inh [19] [%],%Inh [20] [%]
N#Cc1cccc(C(=O)NC2CCN(c3ccnc(Nc4ccc(F)cc4)n3)C2)c1 (centres unmarked) [GSK1379708],4,0,8,28,0,0,18,0,0,14,12,0,7,0,0,0,0,0,12,6
Cc1ccc(CC(=O)N2CCc3cc(-c4cn(C)c5ncnc(N)c45)ccc32)cc1 [GSK2634758],0,10,34,29,5,6,13,0,8,0,17,0,11,35,6,0,0,19,0,0
O=C(NOCC1CC1)c1cc(Br)c(F)c(F)c1Nc1ccc(I)cc1Cl,0,1,20,0,0,0,9,0,0,0,0,0,0,0,10,0,0,0,0,0
COc1cc2c(Nc3ccc(NC(=O)c4ccccc4)cc3)ncnc2cc1OCCCN1CCOCC1 [GSK301329],9,84,0,0,23,0,16,50,4,2,0,13,7,0,13,6,2,0,19,9
NC(=O)Nc1sc(-c2ccc(F)cc2)cc1C(N)=O [GW789449],24,98.6,89,67,1,0,0,32,21,98.6,100,16,32,40,55,19,22,0,30,11
CNC(=O)c1ccccc1Nc1nc(Nc2cccc(CS(C)(=O)=O)c2)ncc1C.O=CO [GSK1520489],66,98,91.1,97.4,78,9,0,93.8,99.7,99.6,98.9,72,98.6,65,99.9,96.3,77,36,98.1,99.9
CC(=O)Nc1ccc(-c2cc3ncnc(SCC(=O)O)c3s2)cc1,0,31,0,0,23,21,0,0,17,37,0,0,10,13,15,27,0,0,0,4
CN1CCN(CCCNc2nccc(-c3c(-c4ccc(F)cc4)nn4cc(C(N)=O)ccc34)n2)CC1 [GW622475],3,43,10,6,23,18,24,8,47,0,40,0,8,0,0,9,19,0,2,0
Cc1ccc(Nc2ccnc(Nc3ccc4c(c3)CS(=O)(=O)C4)n2)cc1O.Cl [GW579362],70,100,91.7,78,25,1,27,81,90,96.9,99.5,79,55,2,99.5,93.6,76,0,50,98.3
CC(C)c1nc(-c2cccc(NS(=O)(=O)c3ccccc3)c2)c(-c2ccnc(Nc3ccc4c(c3)CN(C)CC4)n2)s1 [GSK1649598],85,65,41,0,68,16,0,23,71,55,28,79,42,67,48,90.1,0,0,0,0
